# Bioassay records deposited in PubChem by several laboratories.
# Cav32 inh – inhibitors of human Cav3.2 T-type calcium channel; Cav3.2-expressing cells, Fluo-4 calcium fluorescence FDSS; stronger effect = lower value; 4% of 100,000 active; AID 449739; B-score at 10 µM;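 active = single-dose well whose peak fluorescence ratio is a statistical outlier from its plate by either plate-standardised score or position-corrected B-score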
# Target sequence (O95180 whole entry, looked up): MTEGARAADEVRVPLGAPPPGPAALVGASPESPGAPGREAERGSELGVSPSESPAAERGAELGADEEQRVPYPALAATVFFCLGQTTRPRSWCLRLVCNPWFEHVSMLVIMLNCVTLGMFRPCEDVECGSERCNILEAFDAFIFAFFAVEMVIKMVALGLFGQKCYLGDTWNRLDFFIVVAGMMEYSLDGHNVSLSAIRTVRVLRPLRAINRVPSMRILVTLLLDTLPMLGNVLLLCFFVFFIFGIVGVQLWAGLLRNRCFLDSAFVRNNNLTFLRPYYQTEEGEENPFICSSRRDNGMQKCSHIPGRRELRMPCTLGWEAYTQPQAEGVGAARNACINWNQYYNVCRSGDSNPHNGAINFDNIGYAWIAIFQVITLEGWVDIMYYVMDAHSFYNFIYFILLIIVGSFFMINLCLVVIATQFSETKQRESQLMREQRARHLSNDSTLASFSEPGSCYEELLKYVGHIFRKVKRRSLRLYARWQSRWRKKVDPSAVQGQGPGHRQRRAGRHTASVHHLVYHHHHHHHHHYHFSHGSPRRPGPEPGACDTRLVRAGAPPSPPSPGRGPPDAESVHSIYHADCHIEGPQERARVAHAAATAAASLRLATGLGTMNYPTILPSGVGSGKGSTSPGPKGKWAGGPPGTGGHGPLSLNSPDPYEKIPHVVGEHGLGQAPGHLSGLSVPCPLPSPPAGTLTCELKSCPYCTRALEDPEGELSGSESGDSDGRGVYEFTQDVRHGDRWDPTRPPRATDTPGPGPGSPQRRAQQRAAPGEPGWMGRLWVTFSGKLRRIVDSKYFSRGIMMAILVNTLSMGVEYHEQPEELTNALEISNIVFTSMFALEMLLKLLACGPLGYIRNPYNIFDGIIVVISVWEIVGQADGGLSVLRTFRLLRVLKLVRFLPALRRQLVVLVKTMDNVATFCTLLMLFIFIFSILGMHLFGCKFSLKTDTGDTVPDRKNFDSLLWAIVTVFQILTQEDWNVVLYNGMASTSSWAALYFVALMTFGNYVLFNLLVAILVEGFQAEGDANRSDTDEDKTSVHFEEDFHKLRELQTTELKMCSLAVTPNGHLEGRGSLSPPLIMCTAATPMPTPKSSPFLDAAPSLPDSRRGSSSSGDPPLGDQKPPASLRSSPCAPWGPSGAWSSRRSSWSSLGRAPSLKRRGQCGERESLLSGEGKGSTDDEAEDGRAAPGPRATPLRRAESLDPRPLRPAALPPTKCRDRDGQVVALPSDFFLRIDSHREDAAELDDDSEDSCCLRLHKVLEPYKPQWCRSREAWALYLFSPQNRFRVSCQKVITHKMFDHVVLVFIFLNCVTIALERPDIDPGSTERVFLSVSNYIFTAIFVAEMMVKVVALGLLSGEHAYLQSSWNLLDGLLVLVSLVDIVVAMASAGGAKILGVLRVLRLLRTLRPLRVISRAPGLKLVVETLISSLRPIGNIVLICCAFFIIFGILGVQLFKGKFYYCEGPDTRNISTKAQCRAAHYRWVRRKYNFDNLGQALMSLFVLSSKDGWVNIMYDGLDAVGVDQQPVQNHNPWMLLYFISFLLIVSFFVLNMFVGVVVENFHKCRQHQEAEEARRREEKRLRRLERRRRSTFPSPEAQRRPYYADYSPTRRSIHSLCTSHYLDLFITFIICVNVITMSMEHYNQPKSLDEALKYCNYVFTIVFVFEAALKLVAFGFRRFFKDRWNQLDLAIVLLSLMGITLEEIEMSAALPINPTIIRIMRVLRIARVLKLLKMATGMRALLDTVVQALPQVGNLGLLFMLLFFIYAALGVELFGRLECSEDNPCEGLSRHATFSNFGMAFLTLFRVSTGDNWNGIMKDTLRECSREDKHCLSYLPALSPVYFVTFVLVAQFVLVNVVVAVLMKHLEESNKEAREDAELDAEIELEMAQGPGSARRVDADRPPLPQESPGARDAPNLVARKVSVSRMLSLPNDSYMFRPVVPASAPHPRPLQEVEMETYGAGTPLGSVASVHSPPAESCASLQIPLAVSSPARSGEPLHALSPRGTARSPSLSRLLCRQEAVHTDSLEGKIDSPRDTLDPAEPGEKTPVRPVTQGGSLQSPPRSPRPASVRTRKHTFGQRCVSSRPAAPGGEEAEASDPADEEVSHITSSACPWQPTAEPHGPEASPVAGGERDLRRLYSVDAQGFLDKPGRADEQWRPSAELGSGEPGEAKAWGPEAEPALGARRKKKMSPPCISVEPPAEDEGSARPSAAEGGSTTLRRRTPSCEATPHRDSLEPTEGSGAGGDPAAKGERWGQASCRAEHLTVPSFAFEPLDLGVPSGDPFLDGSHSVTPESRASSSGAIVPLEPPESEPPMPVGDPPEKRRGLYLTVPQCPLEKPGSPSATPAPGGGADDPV
# TNAP act mid DEA – human TNAP activation, intermediate phosphate acceptor; P05186; purified TNAP, CDP-star luminescence, 100 mM DEA, 30 min; stronger effect = higher value; scale: 0 levamisole-inhibited, 1 vehicle-only enzyme; activation factor at 20 µM; 64,000 tested, under 10 active; AID 813;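 active = activation factor of at least 2 at 20 µM, relative to controls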
# hDAT+cocaine – human DAT dopamine uptake with cocaine, either direction | LLC-PK1 hDAT cells, [14C]-dopamine uptake with cocaine IC80; actives deviate in either direction | B-score at 10 µM | 1.3% of 110,000 active;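 active = Z score or B-score, a plate-position-corrected score, falls beyond the plate's 99.7% confidence bounds, in either direction; inactive = both scores lie inside the 99.7% bounds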;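 also: scored against the spread of the other compound wells on the same plate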
# PostGolgi yeast – growth inhibition of a yeast mutant, post-Golgi transport screen; 0.9% of 98,000 active; post-Golgi transport phenotypic cell assay; AID 739; inhibition, % at 10 µM;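 also: yeast cells grown in 1536-well plates; yeast grown about 18 h at 30C before absorbance read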
# PostGolgi ctrl – growth of the yeast control strain, post-Golgi counter-screen | efflux-deficient yeast background strain, growth absorbance A615, 16 h | inhibition, % at 10 µM | 5% of 98,000 active
# Smad3 inh – blocks human Smad3 binding to FoxH1 peptide. P84022. TR-FRET Smad3/Dy647-FoxH1 peptide binding, europium anti-His. inhibition, % at 25 µM. 0.29% of 88,000 active;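 active = compounds that reduce the energy-transfer binding signal between the protein and its labelled peptide by more than half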;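 also: 0% = Smad3 plus labelled peptide maximal FRET and 100% = peptide-only background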
# An asterisk follows results filed as active; · = no result given. Shown are actives, neighbours in structure and some others; about 8.7% of the full set was active somewhere. Rule as the data show it, unless noted: active = inhibition above about 30%; inactive = the rest.
SMILES,Cav32 inh,TNAP act mid DEA,hDAT+cocaine,PostGolgi yeast,PostGolgi ctrl,Smad3 inh
CC(C)COC(=O)NCCOC(=O)Nc1cccc(Cl)c1,-5.7*,0.9,0.42,-6,7,1
Cc1nc2cc(-c3ccccc3)nn2c(C)c1CCC(=O)N1CCN(c2ccccc2)CC1,-6*,·,0.073,0,45*,·
Cc1ccn(C(=O)c2cc3c(C)nn(-c4ccccc4)c3s2)n1,-0.66,·,1,-14,10,-6
COC(=O)C(Cc1cnc[nH]1)NC(=O)C1CCC(=O)N1 (configuration not stated),-0.26,1,0.061,-1,4,-6
CCNc1ccc(Br)cc(C(=O)/C=C/c2ccccc2Cl)c1=O,-2.4,·,-0.012,·,·,10
COc1ccc(Cc2noc(COc3ccc(Cl)cc3)n2)cc1,-2.6,·,0.82,-5,27,-8
Cc1cc2ncn(-c3ncnc4sc5c(c34)CCC(C)C5)c2cc1C (configuration not stated),·,·,·,4,70*,·
O=C1c2ccccc2C(=O)N1CCCc1nc(-c2ccncc2)no1,0.82,·,0.25,1,36*,0
Cc1cc2c(=O)n(Cc3ccco3)c(SCC(=O)N3CCCc4ccccc43)nc2s1,-0.95,0.9,1,4,32*,8
C=CCn1c(-c2ccc(OC)cc2)nc2ccccc21,-0.84,0.9,-0.038,-6,12,0
CC(c1ccccc1)n1cc(C(=O)NCC2CCCO2)nn1 (configuration not stated),-0.24,0.8,-0.56,-2,7,-6
CCN(CC)c1ccc(C2C(C(=O)OCCOC(C)C)=C(C)NC3=C2C(=O)CCC3)cc1 (configuration not stated),-2.5,1,2.4,14,3,-7
CC(=O)N=c1sc2cc(C)ccc2n1C,0.34,1,0.47,12,9,2
Cc1occc1-c1nnc(SCC(=O)Nc2nccs2)n1CCc1ccccc1,-3,0.8,0.42,-24,2,13
Cc1ccc(OCc2nnc(SCC(=O)c3ccccc3)n2-c2ccccc2)cc1,-4.4*,·,0.82,·,·,-15
Cc1ccc(-c2csc(NC(CO)c3nc4ccccc4n3CCOCCO)n2)cc1 (configuration not stated),-0.67,·,2.8*,·,·,·
CC(C)CCNC(=O)[C@H](CSCc1ccccc1)N1Cc2ccccc2C1=O,-3.8*,·,0.63,·,·,·
CCOC(=O)c1nnc(-c2ccc(C)cc2)nc1Oc1ccccc1Cl,·,·,-0.14,-2,47*,·
N#Cc1ccccc1NCc1ccccc1,-0.46,0.9,-0.39,-2,32*,·
CCOc1ccc(/C=N/n2c(SC)nnc2-c2ccccc2)cc1OCC,0.28,·,3.3*,-1,21,·
CCOC(=O)c1c(-c2cccs2)csc1NC(=O)C(C)(C)C,-0.19,·,-0.89,1,2,-9
CCCC1=Nc2cc(C(=O)NCCCOCC)ccc2Sc2ccccc21,-6*,·,-1.6,0,21,2
O=C(NCc1ccccc1)N[C@@H](Cc1c[nH]c2ccccc12)C(=O)O,0.28,0.9,-1,-1,8,12
CC1CN(S(=O)(=O)c2ccc(NC(=O)CCN3C(=O)c4ccccc4C3=O)cc2)CC(C)O1 (configuration not stated),·,1,·,4,-3,9
COc1ccc(NC(=O)Nc2cccc(C)n2)cc1,-4.2*,0.9,0.86,2,6,-13
SMILES,Cav32 inh,TNAP act mid DEA,hDAT+cocaine,PostGolgi yeast,PostGolgi ctrl,Smad3 inh
N#Cc1c(N2CCN(C(=O)c3ccccc3Cl)CC2)nc(-c2ccccc2)c2c1CCCC2,·,·,·,3,7,·
COCCCNC(=O)c1ccc(Cn2c(=O)c3ccccc3n(Cc3ccccc3C)c2=O)cc1,0.029,·,0.3,-3,13,-5
CCCNCCC(c1ccco1)c1ccccc1OC (configuration not stated),-1.3,·,0.39,-4,17,-20
COc1ccc(-c2c(C)n([O-])c3c([n+]2=O)CCCC3)cc1,1,·,-0.75,13,21,-13
CC1CCC(C(C)C)C(OC(=O)CSc2nc(N)cc(=O)[nH]2)C1 (configuration not stated),-0.74,·,0.28,-15,42*,-7
COCCn1c(=O)[nH]c2cc(C(=O)NCCCN3CCN(c4ccc(F)cc4)CC3)ccc2c1=O,0.19,0.9,-0.024,-7,-12,0
